Shown are actives, neighbours in structure and some others; about 27% of the full set was active somewhere.
sEH activator – soluble epoxide hydrolase activators, primary screen, biochemical, human sEH; AID 717, 2007; activation, % at 2 µM; purified human sEH enzymatic activity, activator screen; Bifunctional epoxide hydrolase 2 (Homo sapiens), P34913; 91,000 tested, 0.04% active; in the data active means activation above about 37%
Target sequence (P34913 whole entry, looked up): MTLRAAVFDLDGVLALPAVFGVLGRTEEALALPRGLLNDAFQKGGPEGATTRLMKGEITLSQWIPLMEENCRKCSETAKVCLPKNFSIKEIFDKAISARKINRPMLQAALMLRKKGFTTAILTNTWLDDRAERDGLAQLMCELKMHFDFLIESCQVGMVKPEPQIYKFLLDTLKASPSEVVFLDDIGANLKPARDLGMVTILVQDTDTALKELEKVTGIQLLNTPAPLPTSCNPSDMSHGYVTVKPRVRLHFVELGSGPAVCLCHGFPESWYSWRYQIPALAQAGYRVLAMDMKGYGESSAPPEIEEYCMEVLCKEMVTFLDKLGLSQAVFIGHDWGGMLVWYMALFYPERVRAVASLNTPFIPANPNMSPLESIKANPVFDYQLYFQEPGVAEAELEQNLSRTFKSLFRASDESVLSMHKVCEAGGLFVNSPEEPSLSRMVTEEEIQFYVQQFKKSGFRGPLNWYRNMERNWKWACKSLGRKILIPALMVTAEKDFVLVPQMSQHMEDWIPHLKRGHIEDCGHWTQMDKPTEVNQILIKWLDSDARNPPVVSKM
CYP2C19 inh – blockers of cytochrome P450 2C19 activity – biochemical, luminescence, ADME assay, primary screen; P33261; CYP2C19 Supersomes, luciferin-H EGE luminescence, 30 min; inhibition, % at 5 µM; 96,000 tested, 21% active; AID 778, 2007;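 active means CYP2C19 inhibition above a set limit at 5 µM in the primary screen, cut at about 50% in these data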;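 further: plate controls were negative control wells for no effect and 2.5 mM tranylcypromine positive control for full effect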
CYP2C9 act – human CYP2C9 activators, primary screen, biochemical, luminescence | activation factor at 5 µM | 96,000 tested, 1.4% active | AID 1024, 2008 | Cytochrome P450 2C9 (Homo sapiens), P11712 | recombinant CYP2C9, luciferin-H conversion; stronger effect = higher value; factor 1 = untreated enzyme, 0 = blocked;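 active means activation factor of 2 or more for CYP2C9 at a 5 µM dose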;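 further: 0 = sulfaphenazole-blocked wells and 1 = vehicle-only wells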
CYP2C9 inh – blockers of cytochrome P450 2C9 activity – biochemical, luminescence, ADME assay, primary screen. CYP2C9 Supersomes, luciferin-H conversion. AID 777, 2007. 96,000 tested, 20% active. P11712. inhibition, % at 5 µM;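 active means blocking of liver enzyme CYP2C9 beyond about 50% at 5 µM, limit read from the data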
sEH inhibitor – soluble epoxide hydrolase inhibitors, primary screen, biochemical, human sEH | recombinant human sEH enzymatic activity assay | inhibition, % at 2 µM | 91,000 tested, 0.34% active | AID 707, 2007; in the data active means inhibition above about 80%
CYP2C19 activ – human CYP2C19 activators, primary screen, biochemical, luminescence | recombinant CYP2C19, luciferin-H EGE luminescence; stronger effect = higher value; 0 = fully inhibited enzyme, 1 = untreated enzyme | Cytochrome P450 2C19 (Homo sapiens), P33261 | 96,000 tested, under 10 active | activation factor at 5 µM;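 active means activation factor of at least 2 at 5 µM in the primary screen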;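 further: 0 = wells with 2.5 mM tranylcypromine and 1 = vehicle-only wells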
Active calls of the source: *; . = no result shown.

SMILES	sEH activator	CYP2C19 inh	CYP2C9 act	CYP2C9 inh	sEH inhibitor	CYP2C19 activ
CCc1ccc(NC(=O)CSc2nnc(Cc3cccn3C)n2-c2ccc(F)cc2)cc1	.	22	0.2	76*	.	0.8
CCOC(=O)c1cnc2c(C)c(-c3ccccc3)[nH]n2c1=O	-3	-10	0.8	22	5	1.1
Cc1cc(C)cc(NC(=O)Cn2cc3c(n2)CCCCC3)c1	.	33	0.9	15	.	0.7
COc1cc(C(=O)N2CCC(NC(=O)C(Cc3ccc(C(C)C)cc3)NC(C)=O)CC2)cc(OC)c1OC (configuration not stated)	-10	13	1	3	9	0.9
Cc1ccc(NC2CC(=O)N(c3ccc(N4CCCCC4)cc3)C2=O)cc1 (configuration not stated)	5	-19	1.1	-7	-1	1.2
CCCn1c(SCC(=O)Nc2nccs2)nnc1-c1cccnc1	-4	59*	1	-1	3	0.4
CC1(C(=O)O)CCC(C(=O)NC2CCCCCC2)C1(C)C (configuration not stated)	-6	-21	1.2	-17	8	1.2
O=C(NNC1CC(=O)N(c2ccc3c(c2)OCCO3)C1=O)c1ccccc1 (configuration not stated)	-2	6	0.9	6	4	0.9
c1ccc(NCn2cncn2)nc1	3	-7	1	-3	-3	1.1
Cc1ccc(F)cc1NC(=O)CCC(=O)c1cccs1	-3	89*	0.6	44	4	0.1
CC1=C(C(=O)OC2CCCCC2)C(c2ccc(C)o2)C2=C(CC(C)(C)CC2=O)N1 (configuration not stated)	0	12	0.6	39	4	0.9
O=C(c1ccc(=O)n(Cc2ccccc2)n1)N1CCN(C/C=C/c2ccccc2)CC1	-1	69*	0.1	92*	-1	0.3
CCN(CC#CCC1(O)c2ccccc2-c2ccccc21)C(C)C	-4	29	0.8	19	4	0.7
Cc1cc(C)cc(OC(=O)CCN2C(=O)c3ccccc3C2=O)c1	2	.	.	.	2	.
CC1=C(C(=O)Nc2cccc(C)n2)C(c2ccc3c(c2)OCO3)C2=C(CC(c3ccco3)CC2=O)N1 (configuration not stated)	-6	86*	0.1	94*	11	0.1
Cc1ccc2nc(NC(=O)C3CCCN(S(=O)(=O)c4cccc5nsnc45)C3)sc2c1 (configuration not stated)	4	50	0.5	52*	-3	0.5
CCOc1ccc2nc(NCCNC(=O)CC)c(C#N)cc2c1	-2	4	1.2	-15	4	1
CC(C)CCNC(=O)CN(C(=O)CCC(=O)Nc1ccccn1)c1ccc2c(c1)OCO2	21	46	0.4	58*	-22	0.5
CCOc1ccccc1-n1nnnc1SCC(=O)NC(=O)NCc1ccco1	.	79*	0.7	27	.	0.2
O=C(c1ccccc1)[C@H]1[C@H](c2ccccc2)[C@@]2(N=C(c3ccccc3)OC2=O)C2c3ccccc3C=NN21 (some centres not stated)	13	22	0.9	14	-13	0.8
Cc1ccc(NC(=O)c2ccc(-c3nn(C)c(=O)c4ccccc34)cc2)c(C)c1	2	23	0.8	24	1	0.8
CCc1cccc(NC(=O)Nc2cccs2)c1	-51	28	0.6	38	51	0.7
COC(=O)c1ccc(NC(=O)CSc2nc3ccccc3c(=O)[nH]2)cc1	2	37	0.5	47	0	0.6
Cc1cncn1CCc1nc2c3ccccc3nc(=S)n2[nH]1	16	.	.	.	-16	.
CSCCC(C(=O)OCC(=O)c1ccc(C)c(C)c1)N1C(=O)c2cc(Cl)c(Cl)cc2C1=O (configuration not stated)	3	4	0.6	44	-4	1
SMILES	sEH activator	CYP2C19 inh	CYP2C9 act	CYP2C9 inh	sEH inhibitor	CYP2C19 activ
CCOC(=O)/C(C#N)=C\c1ccc2c(c1)OCO2	11	.	.	.	-12	.
CCOC(=O)c1c(C)n(-c2ccc(OC)cc2)c2c(C/C(C)=N/O)c(Br)c(OC)c(O)c12	-1	9	0.9	8	3	0.9
CC(=O)N(Cc1cccnc1)Cc1cc2ccccc2[nH]c1=O	.	36	0.8	19	.	0.6
O=C(NC(Nc1ncccn1)C(=O)c1ccccc1)c1ccccc1 (configuration not stated)	1	78*	0.2	77*	0	0.2
O=C(O)CN(c1ccccc1F)S(=O)(=O)c1ccccc1	-2	0	0.9	12	1	1
O=C(CCC(=O)NC1CCCCCC1)Nc1nnc(C(F)(F)F)s1	6	-1	0.3	66*	-7	1
CC1(C)SC(=S)N(/N=C/c2ccc(O)cc2)C1N(O)C(=O)Nc1ccc([N+](=O)[O-])cc1 (configuration not stated)	-3	27	0.3	66*	4	0.7
c1ccc2c(c1)NC(CN1CCOCC1)CO2 (configuration not stated)	22	53*	1.1	-9	-17	0.5
COC(=O)c1cn(CC(=O)NCc2ccco2)c2ccccc12	11	92*	0.7	30	-11	0.1
COc1ccccc1-c1cc(C(=O)N/N=C/c2sccc2C)c2ccccc2n1	-10	39	0.3	75*	11	0.6
O=C(CN1CCCC1=O)NC1(C(F)(F)F)NC(=O)N(Cc2ccccc2)C1=O (configuration not stated)	9	-17	1	-4	-12	1.2
COC(=O)C(O)(CC(=O)Nc1ccc(OC(F)(F)F)cc1)C(F)(F)F (configuration not stated)	14	8	0.8	17	-8	0.9
CSc1ccccc1NC(=O)c1ccccc1N(C)S(C)(=O)=O	8	32	1.2	-22	-5	0.7
CCOc1cccc(N2C(=O)CC(NCc3ccc(S(N)(=O)=O)cc3)C2=O)c1 (configuration not stated)	13	-12	1.1	-9	-13	1.1
COC(=O)c1ccc(N2C(=O)CC(N(C)CCc3ccc(OC)c(OC)c3)C2=O)cc1 (configuration not stated)	-14	62*	0.5	54*	14	0.4
CCCCn1nnnc1NCc1ccc(OC)c(OC)c1OC	1	70*	0.7	32	-3	0.3
C/C(Nc1cccc(F)c1)=C(/C#N)C(N)=O	-8	28	0.3	68*	10	0.7
O=C(CCCCn1c(=S)[nH]c2ccsc2c1=O)NCc1ccco1	2	33	0.3	67*	0	0.7
O=C(CCCn1c(=O)c2sccc2n(Cc2cc(=O)n3ccccc3n2)c1=O)NCc1ccco1	.	16	0.3	66*	.	0.8
CC(=O)c1cccc(NC(=S)NC(=O)C(C)C)c1	2	40	0.5	52*	-4	0.6
COc1cc(C)c(Cl)cc1S(=O)(=O)NCC1CCCO1 (configuration not stated)	-1	94*	1.5	-46	6	0.1
COc1cc(/C=N/NC(=O)C2c3ccccc3Oc3ccccc32)ccc1O	2	8	0.5	53*	3	0.9

Compound activity as filed in PubChem BioAssay.
